This is a sample that favours compounds with a hit; in the whole collection about 2.4% have one here.
TNF necrop inh – blocks TNF-alpha induced death of Jurkat FADD-/- cells. Jurkat FADD-/- TNF necroptosis rescue, ATP luminescence, 24 h; 0 = TNF only, 100 = no-TNF cells. AID 463075. actives 0.068% (n = 220,000). activation (protection from cell death), % at 10 µM;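 active means activation, meaning protection from cell death, of at least 50% relative to plate controls; inactive means activation below 50%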;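 further: necroptosis triggered by 40 ng/mL TNF-alpha added together with compound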
Mcl1-Noxa inh – disrupts binding of human Mcl-1 to Noxa peptide; Q07820; TR-FRET Mcl-1/Noxa peptide binding, 2 h; inhibition, % at 21.7 µM; actives 1.5% (n = 220,000);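 active means compounds that cut the protein-peptide binding signal by more than 50% relative to plate controls in a single-dose test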;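 further: His-tagged Mcl-1 with rhodamine Noxa BH3 peptide and terbium anti-His antibody; 0% = Mcl-1 plus Noxa peptide wells and 100% = peptide-only wells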
Target sequence (Q07820 whole entry, looked up): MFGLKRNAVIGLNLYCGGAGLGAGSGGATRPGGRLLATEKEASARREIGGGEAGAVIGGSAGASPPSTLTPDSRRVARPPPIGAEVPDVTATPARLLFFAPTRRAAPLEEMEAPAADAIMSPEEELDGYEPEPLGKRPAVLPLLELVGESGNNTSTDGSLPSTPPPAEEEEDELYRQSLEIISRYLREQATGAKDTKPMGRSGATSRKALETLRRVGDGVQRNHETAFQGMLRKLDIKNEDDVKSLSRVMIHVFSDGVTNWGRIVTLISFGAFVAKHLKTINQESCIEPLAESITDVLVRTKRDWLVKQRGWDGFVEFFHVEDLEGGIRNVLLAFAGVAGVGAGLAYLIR
MCL1 BIM primary – inhibitors of human MCL1 binding to BIM-BH3 peptide; Q07820; GST-MCL1 / FITC-Bim-BH3 fluorescence polarization; inhibition, % at 10.9 µM; actives 0.68% (n = 320,000); AID 2057;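 active means inhibition above the mean inhibition of all tested compounds plus 3 SD, set per campaign, cut at about 40% in these data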;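 further: 0% = DMSO wells and 100% = unlabeled Bim-BH3 peptide control; higher means more loss of mP so more displacement of Bim peptide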
Mcl-1 Bim block – inhibitors of Bim-Mcl-1 interaction, human. Q07820. Bead-based flow cytometry, Bim peptide-Mcl-1 binding. inhibition, % at 10 µM. actives 0.1% (n = 190,000). AID 1009; in the data active means inhibition above about 40%;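 further: 0% = no compound tracer wells and 100% = peptide blocker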
Mcl1-Bid inh – Mcl-1/Bid interaction inhibition | AID 1021 | Q07820 | TR-FRET Mcl-1/Bid-Dy647 peptide binding, 1536-well | inhibition, % at 21.7 µM | actives 0.97% (n = 220,000);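 active means compounds that cut the binding signal by more than half at the single screening dose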;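 further: His-tagged Mcl-1 with europium anti-His antibody binding Bid BH3 peptide; 0% = Mcl-1 plus peptide wells and 100% = peptide-only wells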
zVAD death inh – L929 zVAD cell death inhibition; L929 zVAD necroptosis rescue, ATP luminescence, 24 h; with zVAD 60 µM; viability rescue, % at 10 µM; AID 1377; actives 0.38% (n = 220,000);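 active means activation, scaled between plate controls, above about 75%, limit read from the data; inactive means activation under that limit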;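 further: 0% = zVAD with DMSO and 100% = DMSO alone without zVAD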
An asterisk follows results filed as active; . = not tested or not shown.

SMILES	TNF necrop inh	Mcl1-Noxa inh	MCL1 BIM primary	Mcl-1 Bim block	Mcl1-Bid inh	zVAD death inh
CCN1C(=O)c2cccc3c(Cl)ccc(c23)C1=O	0	12	4	-4	-21	1
CC(=O)N1CCN(S(=O)(=O)c2ccc3c(c2)CC(=O)N3)CC1	.	.	6	.	.	.
Cc1cc(C)c(OCC(=O)OCC(=O)NC2CCC(C)CC2)c(C)c1 (stereo not drawn)	.	.	-5	.	.	.
NS(=O)(=O)c1ccc(CCNC(=O)CSc2ccsc2[N+](=O)[O-])cc1	3	53*	13	5	-35	0
O=C(Nc1ccccc1)Nc1nc(-c2ccccc2)cs1	2	-6	-2	.	-27	5
CN1CCN(CCCCOc2ccccc2C=O)CC1	-1	14	1	-3	56*	61
CCOC(=O)c1cc(-c2ccccc2)n(CC(=O)N2CCCC2)c1C	-3	7	2	-1	94*	-1
CCCCn1c(N)c(N(CCOC)C(=O)c2cc3c(s2)CCC3)c(=O)[nH]c1=O	.	.	8	.	.	.
O=C(NCCOc1ccccc1)C1CCC(=O)N(C2CCCCCC2)C1 (stereo not drawn)	.	.	3	.	.	.
CN1CCN(c2cc(=O)n(C3CCCCC3)c(=O)[nH]2)CC1	0	-2	-4	0	-18	-1
CCN1CCN(c2nc(-c3cccnc3)nc3ccccc23)CC1	-1	66*	4	13	39	0
N=c1c(C(=O)NC2CCCC2)cc2c(=O)n3ccccc3nc2n1C1CCCC1	0	-4	7	-1	-36	-1
Oc1ccccc1C1Nc2cccc3cccc(c23)N1	-11	98*	21	-3	-4	0
Cc1ccc(S(=O)(=O)N2CCOCC(=O)NCCOCCNC(=O)COCC2)cc1	1	-7	.	-3	-13	3
Cc1ccc(S(=O)(=O)N2CCN(C(=O)CC(C)n3nc(C)c(Cl)c3C)CC2)cc1 (stereo not drawn)	.	.	1	.	.	.
Cc1ccc(C(=O)Nc2nc(-c3cc(Cl)sc3Cl)cs2)cc1	-3	53*	5	5	-5	1
O=C(Cn1ncc(Cl)c(Cl)c1=O)c1ccc(Cl)cc1	-14	16	5	-2	-17	0
COc1cc2cccc(OC)c(=O)c2c(O)c1OC	0	-2	7	-2	-10	2
Nc1c(C(=O)Nc2ccc(F)cc2)sc2nc(-c3ccco3)ccc12	-2	98*	-9	11	91*	0
COC(=O)/C(=N/Nc1ccccc1)N1CCCc2ccccc21	0	19	-5	-2	95*	0
Oc1ccc(-c2c(C3=CCCCC3)sc3ccccc23)cc1	.	.	-6	.	.	.
Nc1nc(=S)c2ncn([C@@H]3O[C@H](CO)[C@@H](O)[C@H]3O)c2[nH]1	.	.	5	.	.	.
CCCCN(C(=O)Cn1ncc(Cl)c(Cl)c1=O)c1c(N)n(CC(C)C)c(=O)[nH]c1=O	-4	66*	16	.	-1	2
O=C(Cc1csc(Nc2nc(=S)[nH]c3ccccc23)n1)NCc1ccc(Cl)cc1	2	4	13	2	56*	2
N=c1sccn1CC(=O)NCCc1ccc(Cl)cc1Cl	4	51*	6	0	41	2
SMILES	TNF necrop inh	Mcl1-Noxa inh	MCL1 BIM primary	Mcl-1 Bim block	Mcl1-Bid inh	zVAD death inh
O=C(CSc1nc2ccccc2[nH]1)N=Nc1c(O)[nH]c2ccccc12	0	22	8	12	-33	1
O=C1N/C(=N/NC(=O)c2cccc3ccccc23)S/C1=C\c1ccccc1OCc1ccccc1	-3	19	.	-1	57*	0
CC1(c2cccc3ccccc23)NC(=O)N(CC(=O)NC2CCS(=O)(=O)C2)C1=O (stereo not drawn)	3	16	-8	-4	98*	0
Cc1cnc(-c2nnc(N(C)C(=O)c3cccnc3)s2)cn1	0	-2	6	0	-13	0
CCn1ncc(C2=NOC(C(=O)Nc3cnn(C45CC6CC(CC(C6)C4)C5)c3)C2)c1C (stereo not drawn)	-5	23	6	-6	-22	87*
COCCn1c(SCC(=O)NNC(=O)c2cc(Cl)ccc2OC)nnc1-c1ccncc1	.	.	3	.	.	.
Cc1ccnc(NC(c2cccnc2)c2ccc3cccnc3c2O)c1 (stereo not drawn)	-6	41	1	0	-14	-1

Screening data as filed in PubChem BioAssay.
